# Paper PMC7862700, “An all-to-all approach to the identification of sequence-specific readers for epigenetic DNA modifications on cytosine”
# Key:
# Test in all cases: DAPPL (digital affinity profiling via proximity ligation, sequencing); 10 mM Tris-HCl pH 7.5, 50 mM NaCl, 1 mM DTT, 4% glycerol, room temperature, 30 min; GST-TFs on glutathione beads, 16-mer random dsDNA library, 0.1% formaldehyde crosslink after washing; high values mean tight binding
# FEV = target: T1, FEV (Homo sapiens, UniProt Q99581 1-238); settings: protein: recombinant; tags: N-terminal GST; dsDNA, one strand shown
# T1 sequence: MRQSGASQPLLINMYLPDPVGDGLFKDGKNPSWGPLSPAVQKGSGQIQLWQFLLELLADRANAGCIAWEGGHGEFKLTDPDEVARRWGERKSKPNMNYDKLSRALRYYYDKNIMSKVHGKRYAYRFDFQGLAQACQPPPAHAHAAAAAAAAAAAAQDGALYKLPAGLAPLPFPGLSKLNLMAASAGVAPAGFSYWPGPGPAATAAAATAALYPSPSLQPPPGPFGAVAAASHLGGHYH
# Outline: (§1)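 The binding signal reported is, for every hexamer, its read frequency for a factor over its read frequency for the tag-only sample. Reads came from pools of yeast-expressed, GST-fused human transcription factors on glutathione beads, barcoded with DNA and mixed with that sample, which were incubated with 200 nmole of a random double-stranded 16-mer DNA library in Tris/NaCl/DTT/glycerol buffer at room temperature for 30 min. After washing, the pools were crosslinked with 0.1% formaldehyde, proximity-ligated with BsaI/T4 ligase for 1 h at 37 °C, PCR-amplified and sequenced on an Illumina NextSeq500.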
# ETV5 = ETV5 (Homo sapiens, UniProt P41161 1-510); settings: protein: recombinant; tags: N-terminal GST; dsDNA, one strand shown
# Outline: as §1
# HSF1 = HSF1 (Homo sapiens, UniProt Q00613 1-529); settings: protein: recombinant; tags: N-terminal GST; chain copies: 3; dsDNA, one strand shown
# Outline: as §1
# SPIC = target: T2, SPIC (Homo sapiens, UniProt Q8N5J4 1-248); settings: protein: recombinant; tags: N-terminal GST; dsDNA, one strand shown
# T2 sequence: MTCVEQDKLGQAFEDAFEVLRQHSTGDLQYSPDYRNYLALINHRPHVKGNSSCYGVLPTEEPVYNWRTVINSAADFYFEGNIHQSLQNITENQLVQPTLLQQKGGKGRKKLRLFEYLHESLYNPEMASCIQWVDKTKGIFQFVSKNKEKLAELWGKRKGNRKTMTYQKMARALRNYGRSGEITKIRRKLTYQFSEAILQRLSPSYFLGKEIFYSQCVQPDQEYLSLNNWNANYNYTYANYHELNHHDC
# Outline: as §1
# ELF4 = ELF4 (Homo sapiens, UniProt Q99607 1-663); settings: protein: recombinant; tags: N-terminal GST; dsDNA, one strand shown
# Outline: as §1
# ELK4 = target: T3, ELK4 (Homo sapiens, UniProt P28324-2 1-405); settings: protein: recombinant; tags: N-terminal GST; dsDNA, one strand shown
# T3 sequence: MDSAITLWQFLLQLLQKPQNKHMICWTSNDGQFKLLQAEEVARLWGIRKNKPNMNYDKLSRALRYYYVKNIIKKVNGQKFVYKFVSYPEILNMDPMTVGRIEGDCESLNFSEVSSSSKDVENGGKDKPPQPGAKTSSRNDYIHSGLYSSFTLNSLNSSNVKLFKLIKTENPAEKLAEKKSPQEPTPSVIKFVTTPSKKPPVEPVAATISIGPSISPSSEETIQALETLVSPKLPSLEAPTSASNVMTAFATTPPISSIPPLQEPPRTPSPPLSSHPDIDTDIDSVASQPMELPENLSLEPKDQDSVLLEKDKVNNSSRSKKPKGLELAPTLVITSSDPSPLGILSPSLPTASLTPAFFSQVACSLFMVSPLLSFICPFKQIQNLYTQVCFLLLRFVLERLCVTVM
# Outline: as §1
# ETV2 = target: T4, ETV2 (Homo sapiens, UniProt O00321 1-342); settings: protein: recombinant; tags: N-terminal GST; dsDNA, one strand shown
# T4 sequence: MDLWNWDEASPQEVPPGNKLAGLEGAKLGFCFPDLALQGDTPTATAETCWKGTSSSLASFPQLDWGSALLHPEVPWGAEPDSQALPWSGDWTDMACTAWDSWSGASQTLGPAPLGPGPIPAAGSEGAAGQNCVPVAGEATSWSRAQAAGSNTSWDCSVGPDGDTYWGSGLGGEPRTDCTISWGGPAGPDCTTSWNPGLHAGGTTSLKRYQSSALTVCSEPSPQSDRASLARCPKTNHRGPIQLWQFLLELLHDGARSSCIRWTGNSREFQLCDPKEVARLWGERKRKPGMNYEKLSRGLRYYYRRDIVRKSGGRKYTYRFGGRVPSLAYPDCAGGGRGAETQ
# Outline: as §1
# ELF3 = target: T5, ELF3 (Homo sapiens, UniProt P78545 1-371); settings: protein: recombinant; tags: N-terminal GST; dsDNA, one strand shown
# T5 sequence: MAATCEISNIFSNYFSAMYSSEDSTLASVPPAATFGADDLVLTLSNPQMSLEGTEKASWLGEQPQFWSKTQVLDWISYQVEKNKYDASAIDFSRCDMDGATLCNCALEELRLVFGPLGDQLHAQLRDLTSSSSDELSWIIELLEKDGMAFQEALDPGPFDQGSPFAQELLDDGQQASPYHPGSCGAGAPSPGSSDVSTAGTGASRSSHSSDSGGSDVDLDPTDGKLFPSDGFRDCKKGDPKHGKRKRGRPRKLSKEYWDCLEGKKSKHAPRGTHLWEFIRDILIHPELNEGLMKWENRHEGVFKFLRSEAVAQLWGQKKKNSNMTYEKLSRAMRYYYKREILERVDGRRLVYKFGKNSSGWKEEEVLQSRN
# Outline: as §1
# CRX = CRX (Homo sapiens, UniProt O43186 1-299); settings: protein: recombinant; tags: N-terminal GST; dsDNA, one strand shown
# Outline: as §1
# ETV1 = ETV1 (Homo sapiens, UniProt P50549 1-477); settings: protein: recombinant; tags: N-terminal GST; dsDNA, one strand shown
# Outline: as §1
# Sequence of HSF1 (Q00613 whole entry): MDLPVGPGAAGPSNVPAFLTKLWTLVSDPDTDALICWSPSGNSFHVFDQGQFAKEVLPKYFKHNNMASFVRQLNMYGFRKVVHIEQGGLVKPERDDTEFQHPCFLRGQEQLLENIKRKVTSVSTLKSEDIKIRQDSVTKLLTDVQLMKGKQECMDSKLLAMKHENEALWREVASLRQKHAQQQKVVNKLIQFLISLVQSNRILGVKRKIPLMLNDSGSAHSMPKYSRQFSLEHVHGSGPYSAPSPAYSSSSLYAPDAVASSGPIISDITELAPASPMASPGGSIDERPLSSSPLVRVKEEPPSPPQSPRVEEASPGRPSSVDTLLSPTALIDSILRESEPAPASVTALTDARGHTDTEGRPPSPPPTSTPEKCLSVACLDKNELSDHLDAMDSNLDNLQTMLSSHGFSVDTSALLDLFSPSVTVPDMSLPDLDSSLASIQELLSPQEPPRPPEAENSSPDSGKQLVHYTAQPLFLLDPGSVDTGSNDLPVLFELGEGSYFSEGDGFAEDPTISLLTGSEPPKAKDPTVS
# Sequence of ELF4 (Q99607 whole entry): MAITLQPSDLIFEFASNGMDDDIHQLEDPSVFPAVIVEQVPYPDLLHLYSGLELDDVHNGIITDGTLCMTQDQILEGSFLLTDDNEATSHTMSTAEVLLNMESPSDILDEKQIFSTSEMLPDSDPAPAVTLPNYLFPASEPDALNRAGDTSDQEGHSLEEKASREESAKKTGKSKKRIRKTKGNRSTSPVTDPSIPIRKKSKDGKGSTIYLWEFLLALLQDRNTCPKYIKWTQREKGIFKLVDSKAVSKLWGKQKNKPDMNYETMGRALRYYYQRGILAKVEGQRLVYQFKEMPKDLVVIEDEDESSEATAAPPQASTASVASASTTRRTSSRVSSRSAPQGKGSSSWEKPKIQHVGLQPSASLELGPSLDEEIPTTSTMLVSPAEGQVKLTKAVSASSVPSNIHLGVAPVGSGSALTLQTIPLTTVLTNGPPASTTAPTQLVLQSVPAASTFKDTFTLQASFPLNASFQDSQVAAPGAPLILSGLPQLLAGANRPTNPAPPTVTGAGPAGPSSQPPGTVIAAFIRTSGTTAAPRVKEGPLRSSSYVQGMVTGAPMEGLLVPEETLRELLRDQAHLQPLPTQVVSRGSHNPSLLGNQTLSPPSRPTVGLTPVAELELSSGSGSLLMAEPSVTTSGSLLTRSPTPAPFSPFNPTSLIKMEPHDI
# Sequence of CRX (O43186 whole entry): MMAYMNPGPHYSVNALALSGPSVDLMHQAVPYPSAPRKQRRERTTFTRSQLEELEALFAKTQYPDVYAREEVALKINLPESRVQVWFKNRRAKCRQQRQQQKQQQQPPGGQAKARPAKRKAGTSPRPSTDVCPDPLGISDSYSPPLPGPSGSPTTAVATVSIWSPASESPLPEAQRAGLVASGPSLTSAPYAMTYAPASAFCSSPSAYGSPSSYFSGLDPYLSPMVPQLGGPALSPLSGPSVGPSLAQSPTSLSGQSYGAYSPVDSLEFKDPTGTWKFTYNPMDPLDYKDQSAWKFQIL
# Sequence of ETV5 (P41161 whole entry): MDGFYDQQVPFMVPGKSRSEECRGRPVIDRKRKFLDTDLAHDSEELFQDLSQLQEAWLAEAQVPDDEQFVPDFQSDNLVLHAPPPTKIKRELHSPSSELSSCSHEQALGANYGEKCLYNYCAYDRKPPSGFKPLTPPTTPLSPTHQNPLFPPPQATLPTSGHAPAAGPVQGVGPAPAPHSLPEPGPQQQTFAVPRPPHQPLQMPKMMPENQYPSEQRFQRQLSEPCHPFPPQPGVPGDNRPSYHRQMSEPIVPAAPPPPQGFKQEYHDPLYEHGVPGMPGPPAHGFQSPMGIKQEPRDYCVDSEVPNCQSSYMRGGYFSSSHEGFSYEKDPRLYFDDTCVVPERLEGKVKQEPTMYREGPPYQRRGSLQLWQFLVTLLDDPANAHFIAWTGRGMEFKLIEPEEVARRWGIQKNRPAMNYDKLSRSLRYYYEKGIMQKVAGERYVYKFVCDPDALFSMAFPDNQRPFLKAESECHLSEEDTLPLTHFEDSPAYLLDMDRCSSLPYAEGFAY
# Sequence of ETV1 (P50549 whole entry): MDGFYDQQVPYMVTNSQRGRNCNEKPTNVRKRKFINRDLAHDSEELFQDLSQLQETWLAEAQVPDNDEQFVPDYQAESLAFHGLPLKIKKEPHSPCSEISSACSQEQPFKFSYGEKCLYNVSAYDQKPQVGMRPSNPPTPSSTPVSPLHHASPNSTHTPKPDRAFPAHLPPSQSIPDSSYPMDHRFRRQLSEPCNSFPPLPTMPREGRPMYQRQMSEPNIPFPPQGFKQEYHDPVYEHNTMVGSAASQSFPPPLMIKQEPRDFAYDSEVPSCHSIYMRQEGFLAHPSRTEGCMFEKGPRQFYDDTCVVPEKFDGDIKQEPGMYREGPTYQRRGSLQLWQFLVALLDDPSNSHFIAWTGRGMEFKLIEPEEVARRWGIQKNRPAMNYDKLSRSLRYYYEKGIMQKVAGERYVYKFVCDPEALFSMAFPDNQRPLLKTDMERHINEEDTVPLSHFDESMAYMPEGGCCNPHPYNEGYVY
sequence,measurement,setting,value
ATGTAT,binding signal,FEV,"1.31 fold enrichment (6-mer frequency, TF over GST control)"
same,binding signal,ETV5,"1.33 fold enrichment (6-mer frequency, TF over GST control)"
same,binding signal,HSF1,"1.18 fold enrichment (6-mer frequency, TF over GST control)"
same,binding signal,SPIC,"1.25 fold enrichment (6-mer frequency, TF over GST control)"
same,binding signal,ELF4,"1.43 fold enrichment (6-mer frequency, TF over GST control)"
same,binding signal,ELK4,"1.57 fold enrichment (6-mer frequency, TF over GST control)"
same,binding signal,ETV2,"1.3 fold enrichment (6-mer frequency, TF over GST control)"
same,binding signal,ELF3,"1.35 fold enrichment (6-mer frequency, TF over GST control)"
same,binding signal,CRX,"1.24 fold enrichment (6-mer frequency, TF over GST control)"
same,binding signal,ETV1,"1.42 fold enrichment (6-mer frequency, TF over GST control)"
